# Test results reported in PMC7862700, “An all-to-all approach to the identification of sequence-specific readers for epigenetic DNA modifications on cytosine”.
# Assays:
# Experiment in all cases: DAPPL (digital affinity profiling via proximity ligation, sequencing); 10 mM Tris-HCl pH 7.5, 50 mM NaCl, 1 mM DTT, 4% glycerol, room temperature, 30 min; GST-TFs on glutathione beads, 16-mer random dsDNA library, 0.1% formaldehyde crosslink after washing; high values mean tight binding
# FEV = biological target: T1, FEV (Homo sapiens, UniProt Q99581 1-238); conditions: protein: recombinant; tags: N-terminal GST; dsDNA, one strand shown
# T1 sequence: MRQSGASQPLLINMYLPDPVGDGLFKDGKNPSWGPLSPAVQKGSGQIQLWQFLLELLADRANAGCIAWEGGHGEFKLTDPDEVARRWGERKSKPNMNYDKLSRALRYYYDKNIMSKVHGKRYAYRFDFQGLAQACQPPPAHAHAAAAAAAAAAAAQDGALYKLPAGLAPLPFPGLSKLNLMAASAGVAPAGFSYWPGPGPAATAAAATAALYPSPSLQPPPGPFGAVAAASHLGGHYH
# Method in brief: (§1)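 Binding signal is each hexamer's read frequency for a factor divided by its frequency in the tag-only sample. The factors were GST-fused human transcription factors from yeast, captured on glutathione beads, DNA-barcoded and pooled with that sample. Pools were incubated with 200 nmole of a random double-stranded 16-mer DNA library in Tris/NaCl/DTT/glycerol buffer at room temperature for 30 min, then washed, crosslinked with 0.1% formaldehyde, proximity-ligated with BsaI/T4 ligase (1 h, 37 °C), PCR-amplified and sequenced on an Illumina NextSeq500.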
# ETV5 = ETV5 (Homo sapiens, UniProt P41161 1-510); conditions: protein: recombinant; tags: N-terminal GST; dsDNA, one strand shown
# ETV5, sequence (P41161 whole entry): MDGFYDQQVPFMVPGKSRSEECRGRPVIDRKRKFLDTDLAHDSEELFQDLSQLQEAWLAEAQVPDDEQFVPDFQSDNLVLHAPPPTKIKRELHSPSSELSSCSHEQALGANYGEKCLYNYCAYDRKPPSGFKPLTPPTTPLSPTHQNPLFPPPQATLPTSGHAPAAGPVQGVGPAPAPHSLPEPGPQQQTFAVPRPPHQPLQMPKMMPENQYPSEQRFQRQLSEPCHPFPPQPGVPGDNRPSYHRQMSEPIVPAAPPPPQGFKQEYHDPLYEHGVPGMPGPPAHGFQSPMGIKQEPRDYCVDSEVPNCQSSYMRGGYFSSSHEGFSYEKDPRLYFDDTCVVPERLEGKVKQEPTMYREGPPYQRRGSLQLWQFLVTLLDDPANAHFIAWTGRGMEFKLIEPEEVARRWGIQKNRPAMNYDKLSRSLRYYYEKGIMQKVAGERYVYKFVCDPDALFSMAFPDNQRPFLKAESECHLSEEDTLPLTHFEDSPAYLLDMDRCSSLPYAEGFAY
# Method in brief: as §1
# HSF1 = HSF1 (Homo sapiens, UniProt Q00613 1-529); conditions: protein: recombinant; tags: N-terminal GST; chain copies: 3; dsDNA, one strand shown
# HSF1, sequence (Q00613 whole entry): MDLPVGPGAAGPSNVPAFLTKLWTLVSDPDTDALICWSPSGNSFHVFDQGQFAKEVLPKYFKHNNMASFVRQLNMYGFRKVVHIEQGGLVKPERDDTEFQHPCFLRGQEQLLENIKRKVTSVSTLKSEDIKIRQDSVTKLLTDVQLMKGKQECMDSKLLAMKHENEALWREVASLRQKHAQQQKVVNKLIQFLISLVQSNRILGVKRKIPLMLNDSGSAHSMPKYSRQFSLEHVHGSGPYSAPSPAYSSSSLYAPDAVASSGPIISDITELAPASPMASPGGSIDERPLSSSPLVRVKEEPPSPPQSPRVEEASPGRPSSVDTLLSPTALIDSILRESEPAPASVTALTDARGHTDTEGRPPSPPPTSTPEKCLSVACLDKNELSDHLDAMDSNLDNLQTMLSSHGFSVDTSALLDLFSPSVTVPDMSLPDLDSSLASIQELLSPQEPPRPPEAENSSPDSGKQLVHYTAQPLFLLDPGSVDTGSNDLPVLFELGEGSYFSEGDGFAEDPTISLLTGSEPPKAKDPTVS
# Method in brief: as §1
# SPIC = biological target: T2, SPIC (Homo sapiens, UniProt Q8N5J4 1-248); conditions: protein: recombinant; tags: N-terminal GST; dsDNA, one strand shown
# T2 sequence: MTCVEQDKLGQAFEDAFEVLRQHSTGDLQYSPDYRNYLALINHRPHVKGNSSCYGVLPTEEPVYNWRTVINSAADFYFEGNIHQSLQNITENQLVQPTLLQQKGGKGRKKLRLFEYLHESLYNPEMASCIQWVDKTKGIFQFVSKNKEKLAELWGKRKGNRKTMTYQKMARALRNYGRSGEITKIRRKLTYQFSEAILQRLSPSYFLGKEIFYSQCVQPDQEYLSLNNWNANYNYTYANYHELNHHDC
# Method in brief: as §1
# ELF4 = ELF4 (Homo sapiens, UniProt Q99607 1-663); conditions: protein: recombinant; tags: N-terminal GST; dsDNA, one strand shown
# ELF4, sequence (Q99607 whole entry): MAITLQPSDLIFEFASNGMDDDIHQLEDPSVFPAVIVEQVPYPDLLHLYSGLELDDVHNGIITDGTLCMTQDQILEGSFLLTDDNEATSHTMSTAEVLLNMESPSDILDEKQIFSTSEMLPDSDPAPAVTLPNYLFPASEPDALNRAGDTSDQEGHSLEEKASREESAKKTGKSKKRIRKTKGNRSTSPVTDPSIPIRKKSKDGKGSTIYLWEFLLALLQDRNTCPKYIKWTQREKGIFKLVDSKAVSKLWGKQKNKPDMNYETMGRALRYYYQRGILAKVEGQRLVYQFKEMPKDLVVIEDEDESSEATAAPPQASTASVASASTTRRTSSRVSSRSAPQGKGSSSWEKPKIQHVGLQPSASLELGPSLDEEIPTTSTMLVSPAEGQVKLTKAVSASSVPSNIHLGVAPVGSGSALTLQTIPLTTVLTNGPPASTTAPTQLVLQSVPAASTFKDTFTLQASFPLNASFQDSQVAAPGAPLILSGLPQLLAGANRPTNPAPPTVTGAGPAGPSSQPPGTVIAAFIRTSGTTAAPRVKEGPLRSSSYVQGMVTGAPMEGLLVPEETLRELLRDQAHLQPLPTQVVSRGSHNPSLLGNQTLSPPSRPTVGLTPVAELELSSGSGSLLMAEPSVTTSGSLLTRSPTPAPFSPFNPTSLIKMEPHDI
# Method in brief: as §1
# ELK4 = biological target: T3, ELK4 (Homo sapiens, UniProt P28324-2 1-405); conditions: protein: recombinant; tags: N-terminal GST; dsDNA, one strand shown
# T3 sequence: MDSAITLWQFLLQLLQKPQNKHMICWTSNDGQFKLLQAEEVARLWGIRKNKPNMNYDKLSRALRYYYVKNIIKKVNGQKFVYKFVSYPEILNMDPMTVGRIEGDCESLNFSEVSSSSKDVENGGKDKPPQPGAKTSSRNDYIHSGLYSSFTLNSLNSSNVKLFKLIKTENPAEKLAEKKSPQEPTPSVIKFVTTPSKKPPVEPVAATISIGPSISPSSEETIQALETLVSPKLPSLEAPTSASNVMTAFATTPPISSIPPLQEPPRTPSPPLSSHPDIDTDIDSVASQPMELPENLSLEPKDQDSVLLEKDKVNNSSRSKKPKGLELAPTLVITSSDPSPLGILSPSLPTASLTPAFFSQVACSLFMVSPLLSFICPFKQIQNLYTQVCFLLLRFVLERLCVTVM
# Method in brief: as §1
# ETV2 = biological target: T4, ETV2 (Homo sapiens, UniProt O00321 1-342); conditions: protein: recombinant; tags: N-terminal GST; dsDNA, one strand shown
# T4 sequence: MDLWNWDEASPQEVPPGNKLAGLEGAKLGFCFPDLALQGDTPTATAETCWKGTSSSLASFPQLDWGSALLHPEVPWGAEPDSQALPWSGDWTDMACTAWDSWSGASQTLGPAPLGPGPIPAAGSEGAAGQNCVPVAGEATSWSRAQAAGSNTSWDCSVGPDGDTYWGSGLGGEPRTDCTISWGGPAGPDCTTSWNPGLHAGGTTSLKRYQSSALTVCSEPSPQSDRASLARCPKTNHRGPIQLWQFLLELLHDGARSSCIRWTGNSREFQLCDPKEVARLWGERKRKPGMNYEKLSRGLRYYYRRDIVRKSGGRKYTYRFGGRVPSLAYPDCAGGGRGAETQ
# Method in brief: as §1
# ELF3 = biological target: T5, ELF3 (Homo sapiens, UniProt P78545 1-371); conditions: protein: recombinant; tags: N-terminal GST; dsDNA, one strand shown
# T5 sequence: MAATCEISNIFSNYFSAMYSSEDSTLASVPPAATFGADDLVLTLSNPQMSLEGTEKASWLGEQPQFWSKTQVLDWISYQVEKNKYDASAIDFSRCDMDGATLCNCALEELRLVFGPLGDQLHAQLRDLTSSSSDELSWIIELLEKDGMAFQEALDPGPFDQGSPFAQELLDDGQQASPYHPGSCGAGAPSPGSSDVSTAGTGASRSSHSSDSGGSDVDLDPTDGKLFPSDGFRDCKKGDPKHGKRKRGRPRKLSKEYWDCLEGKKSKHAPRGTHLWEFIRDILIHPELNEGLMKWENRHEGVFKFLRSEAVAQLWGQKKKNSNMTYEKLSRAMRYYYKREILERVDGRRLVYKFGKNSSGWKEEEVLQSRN
# Method in brief: as §1
# CRX = CRX (Homo sapiens, UniProt O43186 1-299); conditions: protein: recombinant; tags: N-terminal GST; dsDNA, one strand shown
# CRX, sequence (O43186 whole entry): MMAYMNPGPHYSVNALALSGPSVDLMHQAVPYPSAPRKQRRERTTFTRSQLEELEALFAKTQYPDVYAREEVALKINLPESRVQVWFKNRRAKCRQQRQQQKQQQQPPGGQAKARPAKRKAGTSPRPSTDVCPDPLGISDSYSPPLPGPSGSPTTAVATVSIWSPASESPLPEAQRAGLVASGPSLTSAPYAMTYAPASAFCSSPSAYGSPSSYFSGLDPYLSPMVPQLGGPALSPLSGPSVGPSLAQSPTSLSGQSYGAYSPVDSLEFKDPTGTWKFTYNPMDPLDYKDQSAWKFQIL
# Method in brief: as §1
# ETV1 = ETV1 (Homo sapiens, UniProt P50549 1-477); conditions: protein: recombinant; tags: N-terminal GST; dsDNA, one strand shown
# ETV1, sequence (P50549 whole entry): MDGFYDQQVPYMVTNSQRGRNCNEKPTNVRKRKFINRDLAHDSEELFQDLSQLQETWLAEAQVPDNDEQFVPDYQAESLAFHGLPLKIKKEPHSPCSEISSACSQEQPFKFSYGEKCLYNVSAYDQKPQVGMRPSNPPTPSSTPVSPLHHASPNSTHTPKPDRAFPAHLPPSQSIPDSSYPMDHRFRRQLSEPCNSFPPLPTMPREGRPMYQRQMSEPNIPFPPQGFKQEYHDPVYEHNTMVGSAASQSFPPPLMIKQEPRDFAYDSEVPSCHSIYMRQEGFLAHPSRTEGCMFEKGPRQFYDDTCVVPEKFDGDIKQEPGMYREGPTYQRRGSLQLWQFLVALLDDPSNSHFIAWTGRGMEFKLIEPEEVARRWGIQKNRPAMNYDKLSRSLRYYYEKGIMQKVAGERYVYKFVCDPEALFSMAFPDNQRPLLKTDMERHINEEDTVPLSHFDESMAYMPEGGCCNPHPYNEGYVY
# Method in brief: as §1
# ERF = biological target: T6, ERF (Homo sapiens, UniProt P50548 1-548); conditions: protein: recombinant; tags: N-terminal GST; dsDNA, one strand shown
# T6 sequence: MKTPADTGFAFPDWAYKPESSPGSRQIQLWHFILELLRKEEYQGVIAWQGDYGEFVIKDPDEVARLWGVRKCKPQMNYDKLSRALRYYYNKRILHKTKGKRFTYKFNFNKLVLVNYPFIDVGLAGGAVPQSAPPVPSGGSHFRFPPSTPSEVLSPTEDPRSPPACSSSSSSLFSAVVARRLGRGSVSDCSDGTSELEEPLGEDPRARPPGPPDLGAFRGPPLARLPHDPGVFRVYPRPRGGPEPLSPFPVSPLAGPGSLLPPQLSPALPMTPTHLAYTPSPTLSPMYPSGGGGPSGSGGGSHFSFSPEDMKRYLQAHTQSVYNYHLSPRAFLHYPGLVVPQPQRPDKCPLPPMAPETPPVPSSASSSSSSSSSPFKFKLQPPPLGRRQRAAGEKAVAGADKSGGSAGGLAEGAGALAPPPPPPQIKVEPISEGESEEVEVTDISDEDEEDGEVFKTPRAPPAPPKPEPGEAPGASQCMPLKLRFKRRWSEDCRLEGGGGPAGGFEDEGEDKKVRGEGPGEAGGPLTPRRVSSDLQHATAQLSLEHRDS
# Method in brief: as §1
# ETV3L = biological target: T7, ETV3L (Homo sapiens, UniProt Q6ZN32 1-361); conditions: protein: recombinant; tags: N-terminal GST; dsDNA, one strand shown
# T7 sequence: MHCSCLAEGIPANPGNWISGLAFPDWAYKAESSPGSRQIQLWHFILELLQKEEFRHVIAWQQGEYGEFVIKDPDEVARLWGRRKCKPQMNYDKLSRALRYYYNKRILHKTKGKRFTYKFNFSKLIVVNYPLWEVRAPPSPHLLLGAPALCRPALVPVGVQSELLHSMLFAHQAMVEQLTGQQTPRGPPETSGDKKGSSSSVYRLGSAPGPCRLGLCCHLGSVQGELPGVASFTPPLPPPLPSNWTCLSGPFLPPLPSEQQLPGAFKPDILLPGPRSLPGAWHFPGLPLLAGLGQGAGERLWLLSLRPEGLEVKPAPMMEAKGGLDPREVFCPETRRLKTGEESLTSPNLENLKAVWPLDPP
# Method in brief: as §1
# ETS2 = biological target: T8, ETS2 (Homo sapiens, UniProt P15036 1-469); conditions: protein: recombinant; tags: N-terminal GST; dsDNA, one strand shown
# T8 sequence: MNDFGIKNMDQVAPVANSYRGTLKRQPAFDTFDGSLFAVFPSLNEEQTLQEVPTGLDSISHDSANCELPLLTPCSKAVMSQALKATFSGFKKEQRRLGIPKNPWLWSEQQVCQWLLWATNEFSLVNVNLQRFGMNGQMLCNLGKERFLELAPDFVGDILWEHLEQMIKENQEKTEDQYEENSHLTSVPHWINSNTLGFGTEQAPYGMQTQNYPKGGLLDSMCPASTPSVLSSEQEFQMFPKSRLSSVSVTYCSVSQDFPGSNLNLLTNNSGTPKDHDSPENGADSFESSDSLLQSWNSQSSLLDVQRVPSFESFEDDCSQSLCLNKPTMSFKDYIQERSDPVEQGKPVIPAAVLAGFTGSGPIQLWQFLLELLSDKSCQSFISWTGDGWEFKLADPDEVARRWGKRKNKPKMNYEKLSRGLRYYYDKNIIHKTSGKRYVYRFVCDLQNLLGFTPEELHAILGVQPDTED
# Method in brief: as §1
# SPDEF = biological target: T9, SPDEF (Homo sapiens, UniProt O95238 1-335); conditions: protein: recombinant; tags: N-terminal GST; dsDNA, one strand shown
# T9 sequence: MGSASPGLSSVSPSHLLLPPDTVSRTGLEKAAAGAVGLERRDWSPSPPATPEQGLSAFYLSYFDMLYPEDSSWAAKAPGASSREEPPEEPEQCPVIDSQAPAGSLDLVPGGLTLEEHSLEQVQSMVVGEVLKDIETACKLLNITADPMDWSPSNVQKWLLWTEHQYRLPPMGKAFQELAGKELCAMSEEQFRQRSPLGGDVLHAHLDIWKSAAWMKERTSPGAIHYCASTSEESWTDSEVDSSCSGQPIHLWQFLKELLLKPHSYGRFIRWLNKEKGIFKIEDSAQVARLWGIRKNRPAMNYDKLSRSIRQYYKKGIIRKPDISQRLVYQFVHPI
# Method in brief: as §1
# ETV7 = biological target: T10, ETV7 (Homo sapiens, UniProt Q9Y603 1-341); conditions: protein: recombinant; tags: N-terminal GST; dsDNA, one strand shown
# T10 sequence: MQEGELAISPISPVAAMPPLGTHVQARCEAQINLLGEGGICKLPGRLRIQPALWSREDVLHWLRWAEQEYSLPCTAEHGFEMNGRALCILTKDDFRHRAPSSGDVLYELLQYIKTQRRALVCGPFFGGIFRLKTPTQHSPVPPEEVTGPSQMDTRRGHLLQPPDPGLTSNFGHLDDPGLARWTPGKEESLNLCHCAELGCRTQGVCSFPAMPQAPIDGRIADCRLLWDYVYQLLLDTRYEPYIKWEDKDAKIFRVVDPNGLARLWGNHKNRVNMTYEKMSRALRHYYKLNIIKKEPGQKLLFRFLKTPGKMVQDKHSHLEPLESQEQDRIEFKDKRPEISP
# Method in brief: as §1
# ELF5 = biological target: T11, ELF5 (Homo sapiens, UniProt Q9UKW6-2 1-255); conditions: protein: recombinant; tags: N-terminal GST; dsDNA, one strand shown
# T11 sequence: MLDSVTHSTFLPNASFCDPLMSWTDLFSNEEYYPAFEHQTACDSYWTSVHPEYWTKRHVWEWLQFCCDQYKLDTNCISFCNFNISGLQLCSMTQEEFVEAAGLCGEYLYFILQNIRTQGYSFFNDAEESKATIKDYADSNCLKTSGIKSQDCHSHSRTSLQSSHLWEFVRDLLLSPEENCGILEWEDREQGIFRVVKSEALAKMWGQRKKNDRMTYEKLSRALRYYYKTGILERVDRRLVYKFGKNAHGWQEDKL
# Method in brief: as §1
# ETV3 = biological target: T12, ETV3 (Homo sapiens, UniProt P41162-2 1-143); conditions: protein: recombinant; tags: N-terminal GST; dsDNA, one strand shown
# T12 sequence: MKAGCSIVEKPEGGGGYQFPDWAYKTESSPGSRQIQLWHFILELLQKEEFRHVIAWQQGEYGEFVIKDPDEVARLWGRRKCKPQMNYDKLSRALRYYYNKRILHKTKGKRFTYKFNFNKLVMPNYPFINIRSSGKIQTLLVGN
# Method in brief: as §1
# ETV6 = ETV6 (Homo sapiens, UniProt P41212 1-452); conditions: protein: recombinant; tags: N-terminal GST; dsDNA, one strand shown
# ETV6, sequence (P41212 whole entry): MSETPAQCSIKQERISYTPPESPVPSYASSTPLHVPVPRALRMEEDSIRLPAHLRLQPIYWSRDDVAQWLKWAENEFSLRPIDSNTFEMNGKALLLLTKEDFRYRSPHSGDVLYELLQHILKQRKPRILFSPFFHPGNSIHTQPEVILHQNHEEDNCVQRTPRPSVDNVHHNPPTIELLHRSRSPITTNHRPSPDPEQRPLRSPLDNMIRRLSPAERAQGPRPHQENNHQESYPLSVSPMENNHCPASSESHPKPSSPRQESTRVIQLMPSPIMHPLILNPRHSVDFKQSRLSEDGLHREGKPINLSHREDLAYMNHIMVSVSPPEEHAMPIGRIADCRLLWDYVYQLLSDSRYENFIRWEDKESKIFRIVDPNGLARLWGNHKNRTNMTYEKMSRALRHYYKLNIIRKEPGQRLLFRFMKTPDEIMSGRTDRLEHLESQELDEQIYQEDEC
# Method in brief: as §1
sequence,measurement,setting,value
ACTACC,binding signal,FEV,"1.55 fold enrichment (6-mer frequency, TF over GST control)"
same,binding signal,ETV5,"1.64 fold enrichment (6-mer frequency, TF over GST control)"
same,binding signal,HSF1,"1.09 fold enrichment (6-mer frequency, TF over GST control)"
same,binding signal,SPIC,"1.58 fold enrichment (6-mer frequency, TF over GST control)"
same,binding signal,ELF4,"1.66 fold enrichment (6-mer frequency, TF over GST control)"
same,binding signal,ELK4,"1.59 fold enrichment (6-mer frequency, TF over GST control)"
same,binding signal,ETV2,"1.72 fold enrichment (6-mer frequency, TF over GST control)"
same,binding signal,ELF3,"1.58 fold enrichment (6-mer frequency, TF over GST control)"
same,binding signal,CRX,"1.1 fold enrichment (6-mer frequency, TF over GST control)"
same,binding signal,ETV1,"1.59 fold enrichment (6-mer frequency, TF over GST control)"
same,binding signal,ERF,"1.72 fold enrichment (6-mer frequency, TF over GST control)"
same,binding signal,ETV3L,"1.6 fold enrichment (6-mer frequency, TF over GST control)"
same,binding signal,ETS2,"1.7 fold enrichment (6-mer frequency, TF over GST control)"
same,binding signal,SPDEF,"1.61 fold enrichment (6-mer frequency, TF over GST control)"
same,binding signal,ETV7,"1.55 fold enrichment (6-mer frequency, TF over GST control)"
same,binding signal,ELF5,"1.76 fold enrichment (6-mer frequency, TF over GST control)"
same,binding signal,ETV3,"1.7 fold enrichment (6-mer frequency, TF over GST control)"
same,binding signal,ETV6,"1.74 fold enrichment (6-mer frequency, TF over GST control)"
